PostGolgi ctrl = growth inhibition of yeast control strain, primary screen, counter-screen for post-Golgi transport modulator project. efflux-deficient yeast background strain, growth absorbance A615, 16 h. inhibition, % at 10 µM. hit rate 5% among 98,000
CYP2C9 inhib = blockers of cytochrome P450 2C9 activity – biochemical, luminescence, ADME assay, primary screen; P11712; CYP2C9 Supersomes, luciferin-H conversion; inhibition, % at 5 µM; hit rate 20% among 96,000;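 active means blocking of liver enzyme CYP2C9 beyond about 50% at 5 µM, limit read from the data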
CYP2C19 inhib = blockers of cytochrome P450 2C19 activity – biochemical, luminescence, ADME assay, primary screen; CYP2C19 Supersomes, luciferin-H EGE luminescence, 30 min; inhibition, % at 5 µM; hit rate 21% among 96,000;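 active means CYP2C19 inhibition above a set limit at 5 µM in the primary screen, cut at about 50% in these data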;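 further: plate controls were negative control wells for no effect and 2.5 mM tranylcypromine positive control for full effect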
Target sequence (P33261 whole entry, looked up): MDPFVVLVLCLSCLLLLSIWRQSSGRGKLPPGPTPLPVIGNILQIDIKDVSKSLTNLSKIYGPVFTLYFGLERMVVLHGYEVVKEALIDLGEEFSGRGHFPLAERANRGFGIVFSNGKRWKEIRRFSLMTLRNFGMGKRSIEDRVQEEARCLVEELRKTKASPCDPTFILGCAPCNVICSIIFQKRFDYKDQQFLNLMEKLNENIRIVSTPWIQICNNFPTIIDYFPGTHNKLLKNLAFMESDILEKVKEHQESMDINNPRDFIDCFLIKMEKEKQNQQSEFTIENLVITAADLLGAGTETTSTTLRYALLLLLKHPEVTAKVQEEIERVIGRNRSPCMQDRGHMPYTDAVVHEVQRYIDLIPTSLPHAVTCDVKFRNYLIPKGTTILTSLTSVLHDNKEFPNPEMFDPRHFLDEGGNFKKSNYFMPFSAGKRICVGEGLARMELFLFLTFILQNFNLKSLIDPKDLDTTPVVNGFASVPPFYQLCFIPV
PostGolgi yeast = phenotypic screen on post-Golgi transport, primary screen; hit rate 0.9% among 98,000; inhibition, % at 10 µM; AID 739, 2007; post-Golgi transport phenotypic cell assay;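 further: yeast cells grown in 1536-well plates; yeast grown about 18 h at 30C before absorbance read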
CYP2C9 act = human CYP2C9 activators, primary screen, biochemical, luminescence; recombinant CYP2C9, luciferin-H conversion; hits give high values; factor 1 = untreated enzyme, 0 = blocked; activation factor at 5 µM; hit rate 1.4% among 96,000;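 active means activation factor of 2 or more for CYP2C9 at a 5 µM dose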;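 further: 0 = sulfaphenazole-blocked wells and 1 = vehicle-only wells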
CYP2C19 activ = human CYP2C19 activators, primary screen, biochemical, luminescence; Cytochrome P450 2C19 (Homo sapiens), P33261; recombinant CYP2C19, luciferin-H EGE luminescence; hits give high values; 0 = fully inhibited enzyme, 1 = untreated enzyme; activation factor at 5 µM; 96,000 tested, under 10 active;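 active means activation factor of at least 2 at 5 µM in the primary screen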;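 further: 0 = wells with 2.5 mM tranylcypromine and 1 = vehicle-only wells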
* = called active by the depositor; . = no result given. Hits are enriched below; roughly 32% of the tested compounds scored in any of these assays. Unless noted, no stated cut-off is given here; in the data, active means inhibition above about 30%; inactive means the rest.

SMILES	PostGolgi ctrl	CYP2C9 inhib	CYP2C19 inhib	PostGolgi yeast	CYP2C9 act	CYP2C19 activ
CN(C)S(=O)(=O)c1cccc2nsnc12	-2	12	16	-1	0.9	0.8
CSCCC(NC(=O)C1CC1)c1nc2ccccc2[nH]1 (stereo not drawn)	2	6	13	1	0.9	0.9
Cc1ccc(S(=O)(=O)n2nc(OC(=O)c3c(-c4ccccc4Cl)noc3C)cc2N)cc1	1	93*	36	-1	0.1	0.6
COc1cccc(=O)c2c(C)n(-c3cc(C)cc(C)c3)c(C)c12	47*	82*	82*	20	0.2	0.2
CCCCOC(=O)c1ccc(-c2ccc(/C=N/NC(=S)NCC)o2)cc1	-4	24	14	-10	0.8	0.9
O=C(O)CC1Sc2ccccc2NC1=O (stereo not drawn)	-6	-36	-12	27	1.4	1.1
CC(C)(C)C(=O)C(CO)(Oc1ccc(Cl)cc1)n1cncn1 (stereo not drawn)	95*	77*	93*	99*	0.2	0.1
Cc1cc(C(F)F)n2nc(C(=O)Nc3cc(C)on3)nc2n1	3	26	7	2	0.7	0.9
COCc1nnc(NC(=O)CCCCCN2C(=O)c3ccccc3C2=O)s1	0	63*	11	5	0.4	0.9
CCN(CC)S(=O)(=O)c1ccc(NC(=O)Nc2cccc(C(F)(F)F)c2)cc1	-7	-4	-2	6	1	1
CCN(CC)CCNC(=O)Cn1c(-c2ccccn2)nc2ccccc21	13	-6	-12	-2	1.1	1.1
Cc1nc2sc(C(c3cccs3)N3CCOCC3)c(O)n2n1 (stereo not drawn)	12	-4	8	5	1	0.9
COc1ccc(-c2nc(-c3ccccc3)[nH]c(=O)c2C#N)cc1	4	65*	-16	-6	0.3	1.2
CCOC(=O)CSc1ccc2nnc(-c3ccccc3)n2n1	11	24	-2	0	0.8	1
Cc1cccc(NC(=O)CS(=O)(=O)c2cn(C)c3ccccc23)c1	26	-11	56*	-2	1.1	0.4
COCCNC(=O)CN(c1ccccc1OC)S(C)(=O)=O	0	-5	-3	1	1.1	1
CC(C)CCn1cnc2c(c1=O)c1nc3ccccc3nc1n2Cc1ccc2c(c1)OCO2	-2	4	7	1	1	0.9
COc1ccc(C2NCCC3(O)CCCCC23)c(OC)c1OC (stereo not drawn)	1	-6	3	-1	1.1	1
FC(F)(F)c1cc(-c2ccccc2)nc(NC2CCCC2)n1	2	56*	42	6	0.4	0.6
CC(C)(C)NCc1ccccc1OCc1cccs1	10	2	-8	1	1	1.1
CCc1ccc2c(c1)CCCN2C(=O)c1ccccc1C(=O)O	3	33	49	3	0.7	0.5
CCCCC1(C)NC(=O)c2c(C)sc(C(=O)OCC)c2N1 (stereo not drawn)	16	94*	30	1	0.1	0.7
Cc1cccc2cc(CN(CC3CCCO3)C(=O)c3ccco3)c(=O)[nH]c12 (stereo not drawn)	0	12	34	5	0.9	0.7
O=C(CN(C(=O)CNC(=O)c1ccco1)c1ccc2c(c1)OCO2)NC1CCCCC1	-3	95*	73*	8	0	0.3
COC(=O)c1ccccc1NS(=O)(=O)c1ccc2c3c(cccc13)C(=O)N2	.	100*	76*	.	0	0.2
SMILES	PostGolgi ctrl	CYP2C9 inhib	CYP2C19 inhib	PostGolgi yeast	CYP2C9 act	CYP2C19 activ
Cc1ccc(Sc2cnn(-c3ccccc3)c(=O)c2Cl)cc1	24	44	15	-5	0.6	0.9
Clc1cccc(CSc2nnc(-c3c[nH]c4ccccc34)o2)c1	25	27	-2	-6	0.7	1
CC(C)(C)n1nnnc1C(c1cccs1)N(Cc1cccnc1)Cc1ccco1 (stereo not drawn)	16	83*	86*	2	0.2	0.1
Cc1cccc(C)c1NC(=O)N1CCN(C2CCCCC2)CC1	3	.	.	-3	.	.
CCOC(=O)N1CCN(C(=O)CN(Cc2ccccc2)S(=O)(=O)c2ccc(OC)c(Cl)c2)CC1	5	55*	89*	9	0.5	0.1
O=C(CNc1cccc(Cl)c1)c1ccc(Cl)cc1	17	15	86*	4	0.9	0.1
Clc1ccc(OCc2nc(-c3ccncc3)no2)cc1	8	95*	95*	-3	0.1	0
NC(=O)C1CCN(C(=O)C2CCN(S(=O)(=O)c3ccccc3)CC2)CC1	5	17	-12	-12	0.8	1.1
Cn1c(Cn2c(=O)sc3ccccc32)nnc1SCC(=O)Nc1cccc(F)c1	-8	.	.	1	.	.
COc1ccc(CC(=O)OCC(=O)NC(=O)NC(C)C)cc1	13	4	-3	-7	1	1
O=C(CSc1nc2ccccc2[nH]1)c1ccc2c(c1)OCO2	0	71*	92*	-21	0.3	0.1
O=C(OCc1ccccc1Cl)c1ccccc1C(=O)c1ccccc1	25	39	67*	0	0.6	0.3
O=C(c1nc2n(n1)C(c1ccc(Cl)cc1)C=C(c1ccccc1)N2)N1CCOCC1 (stereo not drawn)	-2	12	1	27	0.9	1
COc1cccc(NC(=O)CCCn2c(=S)[nH]c3ccccc3c2=O)c1	15	78*	63*	-25	0.2	0.4
CCCCN=c1sc(C(=O)OC)cc(=O)n1CCCC	5	7	18	1	0.9	0.8
CCC(C)NC(=O)CSc1nc2ccsc2c(=O)n1-c1ccc(OC)cc1 (stereo not drawn)	0	7	3	-2	0.9	1
Cc1csc(NC(=O)c2ccc(C)c(S(=O)(=O)N3CCCCC3)c2)n1	0	27	14	5	0.7	0.9
Clc1cccc(Cl)c1Cn1cnc(=NCc2ccco2)c2[nH]cnc21	0	77*	30	20	0.2	0.7
S=C(Nc1ccc(N2CCOCC2)cc1)Nc1ccc2nc(-c3ccco3)c(-c3ccco3)nc2c1	7	28	30	3	0.7	0.7
CC1CCC(C(=O)NC(C(=O)N2CCc3ccccc3C2)C(C)C)CC1 (stereo not drawn)	1	15	16	-6	0.8	0.8
Cc1cc(=O)[nH]c(SCC(=O)Nc2ccc(Br)cn2)n1	9	13	28	6	0.9	0.7
O=C(Nc1nc(-c2nc3ccccc3s2)cs1)C1CC1	18	19	51*	4	0.8	0.5
Cc1nc2c(C#N)c[nH]n2c(=O)c1Cc1ccccc1	23	63*	13	1	0.4	0.9

High-throughput results as filed in PubChem.
